# According to PMC5540273 (PLoS ONE, 2017):
# Tested on: MARK4
# Conditions: concentration: 1 μM,replicates: in singlicate; n = 1
# 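Also: KINOMEscan kinase panel screen.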
row,Compound,%Inh [%]
1,CCN(CC)CCOc1ccc(Nc2ncc3cc(-c4c(Cl)cccc4Cl)c(=O)n(C)c3n2)cc1 [SB-601273],6
2,CNC(=O)c1ccccc1Sc1ccc2c(/C=C/c3ccccn3)n[nH]c2c1,6
3,C[C@@H](Oc1cc(-c2cnn(C3CCNCC3)c2)cnc1N)c1c(Cl)ccc(F)c1Cl,26
4,C[C@@H]1CCN(C(=O)CC#N)C[C@@H]1N(C)c1ncnc2[nH]ccc12,0
5,Cl.Cl.NC[C@H](CC1CCCCC1)NC(=O)c1cc(Br)c(-c2ccnc3[nH]ccc23)s1 [GSK1581427],0
6,C=CC(=O)Nc1cc2c(Nc3ccc(F)c(Cl)c3)ncnc2cc1OCCCN1CCOCC1 [GW781483],0
7,COc1ccc(C[C@@H](CN)NC(=O)c2cc(Br)c(-c3ccnc4[nH]ccc34)s2)cc1.Cl.Cl [GSK1389063],1
8,Cc1cc(C(=O)Nc2ccc(Oc3ccc4nc(NC(=O)C5CC5)cn4n3)cc2)nn1-c1ccccc1,44
9,CCN(CC)CCCCNc1ncc2cc(-c3c(Cl)cccc3Cl)c(NC(=O)NC(C)(C)C)nc2n1,2
10,CN(C)CC(O)COc1ccc(Nc2nccc(-c3cnn4nc(N5CCOCC5)ccc34)n2)cc1 (stereo not drawn) [GW767488],23
11,Cc1ccc(-n2nc(C(C)(C)C)cc2NC(=O)Nc2ccc(OCCN3CCOCC3)c3ccccc23)cc1 [GW839464],7
12,CC(C)N1C(=O)Cc2cc(Nc3ncc(C(F)(F)F)c(NCc4cccc(S(C)(=O)=O)c4)n3)ccc21,25
